Experimental findings from PubChem BioAssay (EPA / NIEHS) are described below.

The source made the active and inactive calls. The calls were made as follows: active = hit-call score of the fitted dose curve at least 0.9, where 1 is the maximum; inactive = score below 0.9.

In general, AC50 refers to the midpoint of the concentration-response curve, whichever way the signal moves.

Conditions in all cases: mRNA level, 48 h; actives raise or lower the signal
Read-out in test [1]: DNA damage-inducible transcript 3 (DDIT3), DDIT3 (gene 1649)
Description: LTEA_HepaRG_DDIT3: Life Technologies and Expression Analysis (LTEA) Assay for DNA damage-inducible transcript 3 (DDIT3) using HepaRG (AID 2283488). The essentials:
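qRT-PCR readout (Fluidigm TaqMan), housekeeping-normalized to ACTB, GAPDH, POLR2A. HepaRG cells, 48 h exposure, 8-point half-log series from 100 uM in 0.5% DMSO, duplicates. Gain or loss of signal fitted against DMSO baseline.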

Read-out in test [2]: Pro-epidermal growth factor (Homo sapiens) (UniProt P01133)
Description: LTEA_HepaRG_EGF: Life Technologies and Expression Analysis (LTEA) Assay for Epidermal growth factor (EGF) using HepaRG (AID 2283489). The method, boiled down: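 HepaRG cells (~100,000/well, 48 h pre-culture) exposed in duplicate for 48 h in serum-free induction medium to 8 half-log concentrations up to 100 uM in 0.5% DMSO. EGF mRNA by qRT-PCR, normalized to ACTB/GAPDH/POLR2A; bidirectional fit versus DMSO.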

Read-out in test [3]: Early growth response protein 1 (EGR1) transcription factor, EGR1 (gene 1958)
The experiment in a line: LTEA_HepaRG_EGR1: Life Technologies and Expression Analysis (LTEA) Assay for Early growth response protein 1 (EGR1) transcription factor using HepaRG (AID 2283490). The essentials: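 EGR1 transcript levels quantified by qRT-PCR (Fluidigm arrays) against three housekeeping genes after 48 h chemical exposure of HepaRG cells. Eight-point half-log series topping at 100 uM, 0.5% DMSO vehicle, analyzed for gain or loss.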

Read-out in test [4]: Ezrin (EZR), EZR (gene 7430)
The experiment in a line: LTEA_HepaRG_EZR: Life Technologies and Expression Analysis (LTEA) Assay for Ezrin (EZR) using HepaRG (AID 2283491). The method, boiled down: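 Gain or loss of EZR mRNA is scored relative to 0.5% DMSO in human HepaRG cultures treated 48 h with test chemicals in duplicate, eight half-log concentrations from 100 uM.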

Read-out in the next test: CYP3A5 (gene 1577)
Description: LTEA_HepaRG_CYP3A5: Life Technologies and Expression Analysis (LTEA) Assay for CYP3A5 using HepaRG (AID 2283493). The essentials: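 qRT-PCR read-out: CYP3A5 transcript in HepaRG lysates, housekeeping-normalized (ACTB/GAPDH/POLR2A), fitted bidirectionally against 0.5% DMSO baseline. Exposure 48 h, eight half-log concentrations up to 100 uM, duplicates.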

Read-out in test [5]: Fatty Acid-Binding Protein 1 (FABP1), FABP1 (gene 2168)
The experiment in a line: LTEA_HepaRG_FABP1: Life Technologies and Expression Analysis (LTEA) Assay for Fatty Acid-Binding Protein 1 (FABP1) using HepaRG (AID 2283494). The method, boiled down:
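FABP1 expression by TaqMan qRT-PCR, normalised to three housekeeping genes, in HepaRG cells after 48 h chemical treatment. Eight-point half-log series topping at 100 uM in 0.5% DMSO, duplicates; gain or loss fitted relative to vehicle.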

Read-out in test [6]: Cytochrome P450 4A22 (Homo sapiens) (UniProt Q5TCH4)
Description: LTEA_HepaRG_CYP4A22: Life Technologies and Expression Analysis (LTEA) Assay for Cytochrome P450 4A22 (CYP4A22) using HepaRG (AID 2283495). The method, boiled down:
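Differentiated HepaRG cells in serum-free induction medium exposed 48 h in duplicate to eight half-log concentrations up to 100 uM in 0.5% DMSO. CYP4A22 mRNA quantified by TaqMan qRT-PCR, normalized to ACTB, GAPDH and POLR2A; bidirectional fit versus DMSO.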

Read-out in test [7]: Glutathione S-Transferase (GSTA2), GSTA2 (gene 2939)
Description: LTEA_HepaRG_GSTA2: Life Technologies and Expression Analysis (LTEA) Assay for Glutathione S-Transferase (GSTA2) using HepaRG (AID 2283497). The method, boiled down: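 GSTA2 transcript levels came from Fluidigm TaqMan qRT-PCR normalized to three housekeeping genes, fitted in both directions against DMSO. HepaRG cultures received chemicals for 48 h in serum-free induction medium (0.5% DMSO), 8 half-log concentrations up to 100 uM, duplicate.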

Read-out in test [8]: Glutamate-cysteine ligase catalytic (GCLC), GCLC (gene 2729)
The experiment in a line: LTEA_HepaRG_GCLC: Life Technologies and Expression Analysis (LTEA) Assay for Glutamate-cysteine ligase catalytic (GCLC) using HepaRG (AID 2283498). The method, boiled down:
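Expression by TaqMan qRT-PCR, normalized to three housekeeping genes (ACTB, GAPDH, POLR2A), with up- or down-regulation fitted against DMSO. HepaRG cells dosed in duplicate for 48 h with 8 half-log concentrations up to 100 uM, vehicle 0.5% DMSO.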

Read-out in test [9]: growth arrest and DNA damage 45 (GADD45G), GADD45G (gene 10912)
Description: LTEA_HepaRG_GADD45G: Life Technologies and Expression Analysis (LTEA) Assay for growth arrest and DNA damage 45 (GADD45G) using HepaRG (AID 2283499). The essentials: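 Differentiated human HepaRG cells, 48 h post-plating, exposed 48 h in serum-free induction medium to 8 half-log concentrations (top 100 uM, 0.5% DMSO) in duplicate. GADD45G mRNA measured by Fluidigm TaqMan qRT-PCR, normalized to ACTB, GAPDH, POLR2A; bidirectional fit versus DMSO.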

Read-out in test [10]: Glutathione S-transferase M3 (GSTM3), GSTM3 (gene 2947)
Description: LTEA_HepaRG_GSTM3: Life Technologies and Expression Analysis (LTEA) Assay for Glutathione S-transferase M3 (GSTM3) using HepaRG (AID 2283501). The method, boiled down:
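Differentiated human HepaRG cells were exposed in duplicate for 48 h in serum-free induction medium, 8 points from 100 uM top in half-log steps, 0.5% DMSO. GSTM3 mRNA was measured by TaqMan qRT-PCR, normalized to ACTB, GAPDH and POLR2A; bidirectional fit versus DMSO.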

Read-out in test [11]: Hypoxia-inducible factor 1-alpha (Homo sapiens) (UniProt Q16665)
The experiment in a line: LTEA_HepaRG_HIF1A: Life Technologies and Expression Analysis (LTEA) Assay for Hypoxia-inducible factor 1 (HIF1A) Trancription factor using HepaRG (AID 2283503). The method, boiled down:
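Gain- or loss-of-signal HIF1A mRNA changes are fitted against a DMSO baseline. HepaRG cultures receive eight concentrations, highest 100 uM, for 48 h in serum-free induction medium with 0.5% DMSO.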

Read-out in test [12]: 3-Hydroxy-3-Methylglutaryl-CoA Synthase 2 (HMGCS2), HMGCS2 (gene 3158)
Description: LTEA_HepaRG_HMGCS2: Life Technologies and Expression Analysis (LTEA) Assay for 3-Hydroxy-3-Methylglutaryl-CoA Synthase 2 (HMGCS2) using HepaRG (AID 2283504). The essentials:
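Human HepaRG cells in serum-free induction medium were exposed in duplicate for 48 h to 8-point half-log series from 100 uM top in 0.5% DMSO. HMGCS2 mRNA measured by TaqMan qRT-PCR, normalised to ACTB, GAPDH, POLR2A; bidirectional fit versus DMSO.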

Read-out in the next test: HGF (gene 3082)
The experiment in a line: LTEA_HepaRG_HGF: Life Technologies and Expression Analysis (LTEA) Assay for Hepatocyte Growth Facto (HGF) using HepaRG (AID 2283505). The essentials: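 Differentiated HepaRG cells in serum-free induction medium exposed 48 h in duplicate, 8 half-log concentrations from 100 uM in 0.5% DMSO. HGF mRNA by qRT-PCR, normalised to ACTB, GAPDH, POLR2A; bidirectional fitting.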

Read-out in test [13]: Insulin Like Growth Factor 1 (IGF1), IGF1 (gene 3479)
The experiment in a line: LTEA_HepaRG_IGF1: Life Technologies and Expression Analysis (LTEA) Assay for Insulin Like Growth Factor 1 (IGF1) using HepaRG (AID 2283506). The essentials:
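qRT-PCR readout of IGF1 mRNA, normalized to three housekeeping genes, after 48 h chemical exposure of HepaRG cells. Concentrations: 8-point half-log series, top 100 uM, 0.5% DMSO vehicle. Gain or loss fitted against DMSO baseline.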

Read-out in test [14]: Intercellular Adhesion Molecule 1 (ICAM1), ICAM1 (gene 3383)
The experiment in a line: LTEA_HepaRG_ICAM1: Life Technologies and Expression Analysis (LTEA) Assay for Intercellular Adhesion Molecule 1 (ICAM1) using HepaRG (AID 2283507). The method, boiled down: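 Differentiated human HepaRG cells in serum-free induction medium exposed 48 h in duplicate to 8 half-log concentrations (top 100 uM, 0.5% DMSO). ICAM1 mRNA quantified by TaqMan qRT-PCR, normalized to ACTB, GAPDH and POLR2A; bidirectional fitting versus DMSO.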

Read-out in test [15]: Glutamate-cysteine ligase regulatory (GCLM), GCLM (gene 2730)
Description: LTEA_HepaRG_GCLM: Life Technologies and Expression Analysis (LTEA) Assay for Glutamate-cysteine ligase regulatory (GCLM) using HepaRG (AID 2283500). The method, boiled down: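 HepaRG, 48 h dosing, 100 uM top, half-log x8, 0.5% DMSO vehicle. Readout: GCLM mRNA by TaqMan qRT-PCR, housekeeping-normalized (ACTB/GAPDH/POLR2A). Curves fit bidirectionally vs DMSO baseline.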

Read-out in test [16]: Heat shock 70 kDa protein 1 (HSPA1A), gene 3303
Description: LTEA_HepaRG_HSPA1A: Life Technologies and Expression Analysis (LTEA) Assay for Heat shock 70 kDa protein 1 (HSPA1A) using HepaRG (AID 2283502). The method, boiled down:
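HepaRG, 48 h exposure, 8-pt half-log CRC from 100 uM in 0.5% DMSO, duplicates. Readout: TaqMan qRT-PCR of HSPA1A mRNA, housekeeping-normalized (ACTB/GAPDH/POLR2A). Bidirectional fit vs 0.5% DMSO baseline.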

Chain of Hypoxia-inducible factor 1-alpha (Homo sapiens) (Q16665 whole entry, looked up): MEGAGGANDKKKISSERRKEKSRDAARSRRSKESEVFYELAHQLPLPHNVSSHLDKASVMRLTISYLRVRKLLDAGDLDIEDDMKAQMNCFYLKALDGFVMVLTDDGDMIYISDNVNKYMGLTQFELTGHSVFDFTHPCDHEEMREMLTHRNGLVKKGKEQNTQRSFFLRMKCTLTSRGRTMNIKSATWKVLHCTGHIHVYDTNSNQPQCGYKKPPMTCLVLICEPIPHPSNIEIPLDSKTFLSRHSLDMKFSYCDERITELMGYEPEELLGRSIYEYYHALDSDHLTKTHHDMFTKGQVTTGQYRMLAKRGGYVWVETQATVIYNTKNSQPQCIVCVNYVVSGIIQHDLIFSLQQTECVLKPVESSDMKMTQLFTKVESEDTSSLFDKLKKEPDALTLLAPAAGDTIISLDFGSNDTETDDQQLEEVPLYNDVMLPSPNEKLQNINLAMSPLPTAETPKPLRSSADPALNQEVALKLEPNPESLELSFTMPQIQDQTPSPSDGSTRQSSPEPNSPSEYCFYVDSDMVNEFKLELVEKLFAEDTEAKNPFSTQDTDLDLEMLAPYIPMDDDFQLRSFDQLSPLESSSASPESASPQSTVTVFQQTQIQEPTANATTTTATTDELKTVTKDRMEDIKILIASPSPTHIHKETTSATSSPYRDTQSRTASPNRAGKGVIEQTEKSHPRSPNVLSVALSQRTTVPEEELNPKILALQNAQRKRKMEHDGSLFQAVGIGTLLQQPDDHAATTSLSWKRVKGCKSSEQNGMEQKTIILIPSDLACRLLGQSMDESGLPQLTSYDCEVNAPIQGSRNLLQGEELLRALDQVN

With `COP(=O)(NC(C)=O)SC` (stereo unspecified), the call (in test [1]; in test [2]; in test [3]; in test [4]; with CYP3A5 (gene 1577); in [5]) was inactive. Moreover, the compound was classed as inactive in [6], in [7], in test [8], in test [9], in [10] and in test [11]. The outcome (in test [12]; in the test with HGF (gene 3082); in test [13]; in test [14]) was inactive.

For `CCCCSP(=O)(SCCCC)SCCCC`, the AC50 is 76 µM (active) in test [1], 92.5 µM (active) in test [5], 68.1 µM (active) in test [6] and 50 µM (active) in test [12]. The compound was called inactive (in [2]; in test [3]; in test [4]; in the test with CYP3A5 (gene 1577); in test [7]; in test [8]). In addition, the compound was called inactive (in test [9]; in test [15]; in [10]; in [11]; with HGF (gene 3082); in test [14]).

With `CCOP(=S)(OCC)Oc1ccc([N+](=O)[O-])cc1`, the call (in test [1]; in [2]; in test [3]; in [4]; in the test with CYP3A5 (gene 1577); in test [5]) was inactive. Also, the call in test [6], in [7], in test [8], in test [9], in [11] and in [12] was inactive. The compound was classed as inactive (with HGF (gene 3082); in test [14]).

As to `CCCCOC(=O)c1ccccc1C(=O)O`, the compound was classed as inactive (in [1]; in test [2]; in test [3]; in [4]; with CYP3A5 (gene 1577); in test [5]). Besides, the outcome in [6], in test [7], in [8], in test [9], in [16] and in test [11] was inactive. Moreover, the result (in [12]; with HGF (gene 3082); in test [14]) was inactive.
